Laboratory results: PubChem BioAssay
Counter-ions that a name gives are not always drawn. Calls of active or inactive are those of the source.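 The calls were made as follows, unless noted: active = luciferase signal above three times the same-plate solvent-only control wells; inactive = the rest.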 Peptide text beside a SMILES is read from it. * marks the point of attachment. Tfa = O=C(C(F)(F)F)*

Tested on: not listed separately
Assay: suppressors of polyglutamine aggregation in yeast, 75Q-TubH (AID 1616)
Conditions: S. cerevisiae 75Q-TubH polyglutamine aggregation suppression; stronger effect = higher value

SMILES | aggregation suppression score
CN[C@@H]1[C@H](O)[C@H](NC)[C@H]2O[C@@]3(O)C(=O)C[C@@H](C)O[C@H]3OC2[C@H]1O (some centres not stated) | 1.36
CC[C@@H](C(=O)C(C)[C@@H](O)[C@H](C)CCc1ccc(C)c(O)c1C(=O)O)C1OC(CC)(C2CC[C@](O)(CC)[C@H](C)O2)C[C@@H]1C (some centres not stated) | 0.948
CCCCC(=O)OC1(C(=O)CO)C(C)CC2C3CCC4=CC(=O)C=CC4(C)[C@@]3(F)[C@@H](O)CC21C (some centres not stated) | 1.32
O=c1c(O)cc2c(O)oc3c(=O)c(O)cc4c3c2c1CC=4O | 0.786
CC[C@@]1(O)C[C@H](OC2CC(N(C)C)C(OC3CC(O)C(OC4CCC(=O)C(C)O4)C(C)O3)C(C)O2)c2c(cc3c(c2O)C(=O)c2c(O)cccc2C3=O)[C@H]1C(=O)OC (some centres not stated) | 0.557
Cc1cc(Nc2ccccc2C(=O)O)ccc1Cl | -0.491
CC1CC2C3CCC4=CC(=O)C=CC4(C)[C@@]3(F)C(O)CC2(C)[C@@]1(O)C(=O)CO (some centres not stated) | 1.3
NCCCCC(N)C(=O)NC(Cc1c[nH]c2ccccc12)C(=O)NC(CCCCN)C(=O)O (stereo not drawn) (H-Lys-Trp-Lys-OH; configuration not given here) | 1.18
CC(=O)N[C@@H](Cc1c[nH]c2ccccc12)C(N)=O | 1.53
CCC(=O)O[C@@H](O[P@](=O)(CCCCc1ccccc1)CC(=O)N1C[C@H](C2CCCCC2)C[C@H]1C(=O)O)C(C)C | 0.527
C[C@@H]1OC(Oc2c(-c3ccc(O)c(O)c3)oc3cc(O)cc(O)c3c2=O)[C@H](O)[C@H](O)[C@H]1O (some centres not stated) | 1.5
C=C1C(=O)OC2C1CCC1(C)CCC=C(C)C21 (configuration not stated) | 0.322
CC(NC(=O)C(NC(=O)OCc1ccccc1)C(C)C)C(=O)NC(CC(=O)O)C(=O)OC(F)F (configuration not stated) | 1.2

Tested on: not listed separately
Assay: liver-stage malaria parasite growth inhibition, primary screen, cell-based, HepG2, luciferase luminescence, HepG2 viability (AID 624349; in the data active = parasite load remaining mostly below about 12%, no sharp cut-off; inactive = mostly above about 10%;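 also: 100% = mean of DMSO negative control wells on the same plate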)
Conditions: P. berghei liver stage in HepG2, luciferase luminescence, concentration not given here; parasite load remaining: stronger effect = lower value; viability: measured here: HepG2 viability without parasites

SMILES | viability [%] | parasite load remaining
CC[C@@H](C(=O)C(C)[C@@H](O)[C@H](C)CCc1ccc(C)c(O)c1C(=O)O)C1OC(CC)(C2CC[C@](O)(CC)[C@H](C)O2)C[C@@H]1C (some centres not stated) | 84.4 | -0.43% (inactive)
CC1=CC(=O)CC(C)(C)C1(O)/C=C/C(C)=C\C(=O)O (configuration not stated) | 73.1 | 91.5% (inactive)
CC(=O)N[C@@H](Cc1c[nH]c2ccccc12)C(N)=O | 71.9 | 142% (inactive)

Target: Mitogen-activated protein kinase 7 (Homo sapiens) (UniProt Q13164)
Assay: ERK5 transactivation activators in reporter cells, primary screen, cell-based, HTS (AID 1508626);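 also: luciferase driven by Gal4-ERK5 fusion binding five Gal4 sites before minimal TATA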
Conditions: HeLa Gal4-ERK5 transactivation, 18 h, at 5 µM, stronger effect = higher value

Sequence of Mitogen-activated protein kinase 7 (Homo sapiens) (Q13164 whole entry, looked up, the tested form may be a part): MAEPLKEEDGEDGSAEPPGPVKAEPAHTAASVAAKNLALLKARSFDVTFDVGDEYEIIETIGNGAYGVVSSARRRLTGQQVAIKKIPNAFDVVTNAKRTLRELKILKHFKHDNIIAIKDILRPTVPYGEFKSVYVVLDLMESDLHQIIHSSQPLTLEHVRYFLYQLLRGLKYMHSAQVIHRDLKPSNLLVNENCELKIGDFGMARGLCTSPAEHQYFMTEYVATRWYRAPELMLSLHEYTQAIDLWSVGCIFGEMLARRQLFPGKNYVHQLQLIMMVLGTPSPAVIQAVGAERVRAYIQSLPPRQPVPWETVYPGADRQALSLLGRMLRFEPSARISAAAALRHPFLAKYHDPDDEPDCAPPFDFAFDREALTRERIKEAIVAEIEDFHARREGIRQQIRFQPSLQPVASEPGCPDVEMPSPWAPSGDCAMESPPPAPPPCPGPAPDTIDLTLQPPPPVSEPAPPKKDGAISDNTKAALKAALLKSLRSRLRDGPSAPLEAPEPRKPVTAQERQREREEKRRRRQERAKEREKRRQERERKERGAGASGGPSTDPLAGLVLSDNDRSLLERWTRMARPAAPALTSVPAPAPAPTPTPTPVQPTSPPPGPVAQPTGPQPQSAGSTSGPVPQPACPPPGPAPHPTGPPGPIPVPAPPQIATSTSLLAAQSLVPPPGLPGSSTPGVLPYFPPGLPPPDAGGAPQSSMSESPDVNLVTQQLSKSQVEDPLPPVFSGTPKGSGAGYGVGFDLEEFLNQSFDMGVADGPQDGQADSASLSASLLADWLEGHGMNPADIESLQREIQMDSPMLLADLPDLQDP

SMILES | luciferase signal
CO/N=C(/C(=O)NC1C(=O)N2C(C(=O)O)=C(CSc3nc(=O)c(=O)[nH]n3C)CS[C@H]12)c1csc(N)n1 (some centres not stated) | 52 AU (inactive)
O=c1c2cc(O)c(O)cc2oc2cc(O)c([C@@H]3O[C@H](CO)[C@@H](O)[C@H](O)[C@H]3O)c(O)c12 | 48 AU (inactive)
C=C1CC[C@@]2(OC1)O[C@H]1C[C@H]3[C@@H]4CC=C5C[C@@H](O)C[C@@H](O)[C@]5(C)[C@H]4CC[C@]3(C)[C@H]1[C@@H]2C | 84 AU (inactive)
CC1(C)CC[C@]2(C(=O)O)CC[C@]3(C)C(=CC[C@@H]4[C@@]5(C)CC[C@H](O)C(C)(C)[C@@H]5[C@H](O)C[C@]43C)[C@@H]2C1 | 84 AU (inactive)
CC(C)CCC[C@@H](C)C1CC[C@H]2[C@@H]3CCC4CC(=O)CC[C@]4(C)[C@H]3CC[C@]12C (some centres not stated) | 52 AU (inactive)
C=CCCCCCCCCCCCC(O)CC(O)CO (configuration not stated) | 220 AU (active)
COc1ccc(-c2coc3cc(OC(C)=O)cc(OC(C)=O)c3c2=O)cc1 | 80 AU (inactive)
O=C(O)C(O)C(O)(Cc1ccc(O)cc1)C(=O)O (configuration not stated) | 16 AU (inactive)
CC(=O)[C@H]1CC[C@H]2[C@@H]3CCC4=CC(=O)CC[C@]4(C)[C@H]3C(OC(=O)CCC(=O)O)C[C@]12C (some centres not stated) | 60 AU (inactive)
CC(C)C(NC(=O)C(Cc1ccc(O)cc1)NC(=O)C(NC(=O)C(F)(F)F)C(C)C)C(=O)O (stereo not drawn) (Tfa-Val-Tyr-Val-OH; configuration not given here) | 64 AU (inactive)
O=S(=O)([O][Al])OC[C@H]1O[C@@](COS(=O)(=O)[O][Al])(O[C@H]2O[C@H](COS(=O)(=O)[O][Al])[C@@H](OS(=O)(=O)[O][Al])[C@H](OS(=O)(=O)[O][Al])[C@H]2OS(=O)(=O)[O][Al])[C@@H](OS(=O)(=O)[O][Al])[C@@H]1OS(=O)(=O)[O][Al] | 84 AU (inactive)
CC[C@H](C)[C@H](N)C(=O)N1CCC[C@H]1C(=O)N[C@H](C(=O)O)[C@@H](C)CC | 120 AU (inactive)
CO/N=C(/C(=O)N[C@@H]1C(=O)N2C(C(=O)OCOC(=O)C(C)(C)C)=C(/C=C\c3scnc3C)CS[C@H]12)c1csc(N)n1 | 132 AU (inactive)
